# Measured values from PubChem BioAssay (Tox21).
# Results filed as inconclusive are left out. Entries that show only a call come without a potency. Active and inactive are the calls of the source. Unless noted, calls follow the shape of the dose curve; as a rule, active = well fitted curve in the direction sought with a large enough effect in the repeat runs; inconclusive = weak or mixed curves; inactive = no such curve, though single readings can be large; an effect the other way counts as inactive or inconclusive.
# Experiments:
# [1] = qHTS assay to identify small molecule antagonists of the TGF-beta/Smad signaling pathway - cell viability counter screen (AID 1346824); also: nearly all actives have a fitted effect of over 50% in size; also: potency is read from the fitted curve at half-maximal effect
# Method in brief: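 SBE-bla HEK 293T cells were plated overnight at 37 C, then given compounds in DMSO plus TGF-beta1 (added as 0.25 ng/mL solution) for 5 hr. After the bla read, CellTiter-Glo was added to the same wells and luminescence read after 30 min at room temperature.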
# [2] = qHTS assay to identify small molecule agonists of the TGF-beta/Smad signaling pathway - cell viability counter screen (AID 1346829); also: nearly all actives have a fitted effect of over 45% in size; also: potency is read from the fitted curve at half-maximal effect
# Method in brief: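 CellTiter-Glo luminescence readout; SBE-bla HEK 293T cells, overnight plating, compound 5 hr at 37 C/5% CO2, then bla substrate 2 hr RT, then CellTiter-Glo 30 min RT.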
# [3] = target: Thyrotropin-releasing hormone receptor (Homo sapiens) (UniProt P34981); test: qHTS assay to identify small molecule antagonists of the thyrotropin-releasing hormone receptor (TRHR) signaling pathway (AID 1346877; active = well fitted inhibition curve with a large enough effect in the repeat runs, not every such curve was filed as active; also: series mostly up to about 51 µM)
# Chain of Thyrotropin-releasing hormone receptor (Homo sapiens) (P34981 whole entry, looked up): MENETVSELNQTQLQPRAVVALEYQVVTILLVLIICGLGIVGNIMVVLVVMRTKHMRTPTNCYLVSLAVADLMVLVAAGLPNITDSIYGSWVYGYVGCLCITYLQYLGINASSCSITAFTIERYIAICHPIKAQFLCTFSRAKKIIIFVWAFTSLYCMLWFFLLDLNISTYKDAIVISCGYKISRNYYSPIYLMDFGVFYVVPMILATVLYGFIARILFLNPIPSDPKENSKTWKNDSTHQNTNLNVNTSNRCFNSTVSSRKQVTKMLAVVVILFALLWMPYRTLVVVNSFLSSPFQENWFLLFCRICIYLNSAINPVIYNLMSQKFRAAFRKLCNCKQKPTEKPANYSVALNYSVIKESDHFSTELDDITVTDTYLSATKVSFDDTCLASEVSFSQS
# Method in brief: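 Human TRHR in HEK293 cells; inhibition of the intracellular calcium rise triggered by 1 nM TRH was followed by fluorescence over 3 min. Compounds were run at 15 concentrations, three replicates each.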
# [4] = target: Thyrotropin-releasing hormone receptor (Homo sapiens) (UniProt P34981); test: qHTS assay to identify small molecule agonists of the thyrotropin-releasing hormone receptor (TRHR) signaling pathway (AID 1346891; calls by dose curve; also: potency is read from the fitted curve at half-maximal effect; as to activation: series mostly up to about 58 µM)
# Method in brief: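 HEK293 cells expressing TRHR plated 18 h at 37 C/5% CO2, calcium dye-loaded 2 h at 37 C, then compound added (agonist mode); kinetic calcium fluorescence read 3 min at 1 s intervals; 15 concentrations in triplicate.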
# [5] = Human pregnane X receptor (PXR) small molecule agonists, qHTS cell viability counter screen (AID 1346977); also: nearly all actives have a fitted effect of over 50% in size; also: potency is read from the fitted curve at half-maximal effect
# Method in brief: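 PXR-Luc HepG2 cells (2,000/well, 5% charcoal-stripped FBS) preincubated 5 hr, then exposed to compounds 24 hr at 37 C. Viability read in the same wells by CellTiter-Fluor fluorescence, reagent added at 23 hr, 1 hr incubation.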
# [6] = Caspase-3/7 induction in HepG2 cells by small molecules, qHTS assay (AID 1346978); also: nearly all actives have a fitted effect of over 15% in size; also: potency is read from the fitted curve at half-maximal effect
# Method in brief: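 Wild-type HepG2 cells (2,000/well) were settled 5 h at 37 C, 5% CO2, then exposed to compounds in DMSO for 17 h. Caspase-3/7 activity was read by luminescence 30 min after adding Caspase-Glo 3/7 reagent at room temperature.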
# [7] = Caspase-3/7 induction in CHO-K1 cells by small molecules, qHTS cell viability counter screen (AID 1346979); also: nearly all actives have a fitted effect of over 35% in size; also: potency is read from the fitted curve at half-maximal effect
# Method in brief: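 Wild-type CHO-K1 cells (1,500/well) treated with compound after 5 h plating; after 16 h at 37C, viability read as CellTiter-Fluor fluorescence following 1 h reagent incubation, in the same wells as the caspase read.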
# [8] = Caspase-3/7 induction in CHO-K1 cells by small molecules, qHTS assay (AID 1346980); also: nearly all actives have a fitted effect of over 15% in size; also: potency is read from the fitted curve at half-maximal effect
# Method in brief: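 Wild-type cells were seeded at 1,500 per well and settled 5 hr at 37 C, 5% CO2, then exposed to DMSO-dissolved compounds for 17 hr. Caspase-Glo 3/7 reagent was added, and luminescence was read after 30min at room temperature.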
# [9] = Caspase-3/7 induction in HepG2 cells by small molecules, qHTS cell viability counter screen (AID 1346981); also: nearly all actives have a fitted effect of over 30% in size; also: potency is read from the fitted curve at half-maximal effect
# Method in brief: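 The parent HepG2 line is plated at 2,000 cells per well and rested 5 hr before compound pinning from DMSO stocks. Following a 16-hr treatment at 37 C, a fluorogenic live-cell substrate (CellTiter-Fluor) reports viability after 1 hr.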
# [10] = qHTS assay to identify small molecule agonists of the TGF-beta/Smad signaling pathway (AID 1346859; active = well fitted activation curve with a large enough effect in the signal ratio in the repeat runs, not every such curve was filed as active; the % refers to the signal ratio; also: series mostly up to about 77 µM)
# Method in brief: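 SBE-bla HEK293T cells plated overnight, then compound exposure for 5 h at 37 C. Beta-lactamase reporter read with LiveBLAzer B/G FRET substrate after 2 h at room temperature, fluorescence at 405 nm excitation, 460/530 nm emission.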
SMILES,Potency [1],Potency [2],Potency [3],Potency [4],Potency [5],Potency [6],Potency [7],Potency [8],Potency [9],outcome [10]
Nc1ccc(Cl)c([N+](=O)[O-])c1,inactive,inactive,inactive,inactive,inactive,inactive,54.5 µM (active),inactive,inactive,
CCCOC(=O)c1ccc(O)cc1,inactive,inactive,inactive,inactive,inactive,inactive,inactive,inactive,inactive,
C=CC(C)(C)O,inactive,inactive,,,inactive,inactive,inactive,inactive,inactive,inactive
C=C1CC[C@H]2O[C@]2(C)CC[C@@H]2[C@@H]1CC2(C)C,inactive,inactive,,,inactive,inactive,inactive,inactive,inactive,inactive
C=CCc1cc(S(=O)(=O)c2ccc(O)c(CC=C)c2)ccc1O,inactive,inactive,,,,inactive,,inactive,,inactive
O=c1[nH]cccc1O,inactive,inactive,,,inactive,inactive,inactive,inactive,inactive,inactive
CC(Cc1ccc(O)c(O)c1)C(C)Cc1ccc(O)c(O)c1 (stereo not given),inactive,inactive,,,inactive,inactive,54.5 µM (active),inactive,,inactive
CCN(CC)c1ccc(C=O)c(O)c1,inactive,inactive,,,inactive,inactive,,inactive,inactive,inactive
O=[N+]([O-])c1ccc(O)c2ncccc12,inactive,inactive,,,,inactive,8.41 µM (active),5.96 µM (active),,inactive
NC(=O)c1ccccc1Cl,inactive,inactive,,,inactive,inactive,inactive,inactive,inactive,inactive
C=C(C)C1CCC(C)CC1O (stereo not given),inactive,inactive,,,inactive,inactive,inactive,inactive,inactive,inactive
O=C(N[C@H](CO)[C@H](O)c1ccc([N+](=O)[O-])cc1)C(Cl)Cl,inactive,inactive,,,inactive,inactive,inactive,inactive,,inactive
CCCCCc1ccc(O)cc1,inactive,inactive,,,inactive,,,inactive,inactive,inactive
C=COCCCC,inactive,inactive,,,inactive,inactive,inactive,inactive,inactive,inactive
Nc1cc([N+](=O)[O-])ccc1Cl,inactive,inactive,,,inactive,inactive,inactive,inactive,inactive,inactive
CCNc1nc(NC(C)(C)C)nc(OC)n1,inactive,inactive,inactive,inactive,inactive,inactive,inactive,inactive,inactive,
CCCCCN=C(N)N/N=C/c1c[nH]c2ccc(OC)cc12,26.8 µM (active),23.9 µM (active),inactive,inactive,18.8 µM (active),11.9 µM (active),29.8 µM (active),inactive,26.6 µM (active),
CC1(C)[C@H](C(=O)OCc2cccc(Oc3ccccc3)c2)[C@@H]1C=C(Cl)Cl,inactive,inactive,inactive,inactive,inactive,inactive,inactive,inactive,inactive,
CCN(CC)c1ccc2c(c1)Oc1cc(N(CC)CC)ccc1C21OC(=O)c2ccccc21,inactive,inactive,inactive,15.1 µM (active),4.22 µM (active),inactive,2.37 µM (active),inactive,5.31 µM (active),
Cc1ccc(N=Nc2c(O)ccc3ccccc23)c(C)c1,inactive,inactive,,inactive,,inactive,7.5 µM (active),inactive,8.41 µM (active),
C=Cc1ccncc1,inactive,inactive,inactive,inactive,inactive,inactive,inactive,inactive,inactive,
CCC(C)(C)c1ccc(CC(C)CN2C[C@@H](C)O[C@@H](C)C2)cc1 (stereo not given in full),inactive,inactive,inactive,inactive,inactive,inactive,,inactive,inactive,
Oc1ccc2c(c1)CCC2,inactive,inactive,,inactive,inactive,inactive,inactive,inactive,inactive,
